Measurements as given in the supplement of paper PMC6555819.

Columns and labels:
Assay in all cases: PBM binding z-score (relative to random genomic background probes); higher = stronger binding; sequences stand for … in GC…GCGATTGACAGCGTAGAATGAAGG
[1] = tested on: FXR:RXRa (NR concentration 270 nM, RXRa partner concentration 90 nM)
Method in brief: (§1)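 Custom Agilent 4×180K protein-binding microarrays carried double-stranded probes, each with a 34-nt variable region. These regions held direct-repeat seeds, single-nucleotide variants, half-site ablations and random human genomic background sequences. Ligand-free nuclear receptor dimers were incubated on the arrays for 1 h, antibodies against each partner (one per run) detected binding, and scanned fluorescence was regression-normalized. Binding z-scores take the random background probes as reference.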

[2] = tested on: LXRa:RXRa (NR concentration 270 nM, RXRa partner concentration 90 nM)
Method in brief: as §1

[3] = tested on: LXRa homodimer (NR concentration 270 nM)
Method in brief: as §1

[4] = tested on: LXRb:RXRa (NR concentration 270 nM, RXRa partner concentration 90 nM)
Method in brief: as §1

[5] = tested on: LXRb homodimer (NR concentration 270 nM)
Method in brief: as §1

[6] = tested on: PPARa:RXRa (NR concentration 270 nM, RXRa partner concentration 90 nM)
Method in brief: as §1

[7] = tested on: PPARg:RXRa (NR concentration 180 nM, RXRa partner concentration 90 nM)
Method in brief: as §1

[8] = tested on: PPARg:RXRa 270nM:90nM, anti-RXR (NR concentration 270 nM, RXRa partner concentration 90 nM)
Method in brief: as §1

[9] = tested on: PPARg:RXRa 30nM:10nM, anti-RXR (NR concentration 30 nM, RXRa partner concentration 10 nM)
Method in brief: as §1

[10] = tested on: PPARg:RXRa 90nM:30nM, anti-RXR (NR concentration 90 nM, RXRa partner concentration 30 nM)
Method in brief: as §1

[11] = tested on: PPARg:RXRa DBDmut IVT, anti-RXR (DBD mutation: RXRa K156A/R161A, NR concentration 270 nM, RXRa partner concentration 90 nM)
Method in brief: as §1

[12] = tested on: PPARg:RXRa IVT, anti-PPARg (NR concentration 270 nM, RXRa partner concentration 90 nM)
Method in brief: as §1

[13] = tested on: PPARg DBDmut:RXRa IVT, anti-PPARg (DBD mutation: PPARg1 K132A/R137A, NR concentration 270 nM, RXRa partner concentration 90 nM)
Method in brief: as §1

[14] = tested on: PPARg DBDmut IVT, anti-PPARg (DBD mutation: PPARg1 K132A/R137A, NR concentration 270 nM)
Method in brief: as §1

[15] = tested on: PPARg homodimer (NR concentration 180 nM)
Method in brief: as §1

[16] = tested on: PXR:RXRa (NR concentration 270 nM, RXRa partner concentration 90 nM)
Method in brief: as §1

[17] = tested on: PXR homodimer (NR concentration 270 nM)
Method in brief: as §1

[18] = tested on: RARa:RXR (NR concentration 270 nM, RXRa partner concentration 90 nM)
Method in brief: as §1

[19] = tested on: RARa homodimer (NR concentration 270 nM)
Method in brief: as §1

[20] = tested on: RARb:RXRa (NR concentration 270 nM, RXRa partner concentration 90 nM)
Method in brief: as §1

Row | Sequence | PBM binding z-score [1] | PBM binding z-score [2] | PBM binding z-score [3] | PBM binding z-score [4] | PBM binding z-score [5] | PBM binding z-score [6] | PBM binding z-score [7] | PBM binding z-score [8] | PBM binding z-score [9] | PBM binding z-score [10] | PBM binding z-score [11] | PBM binding z-score [12] | PBM binding z-score [13] | PBM binding z-score [14] | PBM binding z-score [15] | PBM binding z-score [16] | PBM binding z-score [17] | PBM binding z-score [18] | PBM binding z-score [19] | PBM binding z-score [20]
1 | ACTAACAGGCCAAGTTTGGGTCACTCAAACAAAG | 0.517 | 0.251 | -0.258 | 0.977 | 0.105 | 1.45 | 0.241 | 0.254 | -0.0822 | 0.083 | 0.131 | 0.999 | -0.122 | 0.374 | 0.38 | 0.912 | -0.269 | 1.75 | -0.388 | 2.11
2 | GCTATTAGTTGAAAGGGCAACCGCATGATTCTCG | 0.581 | 0.701 | 0.377 | 0.909 | -0.00487 | 2.31 | 2.89 | 4.29 | 2.56 | 4.39 | 0.567 | 1.26 | -0.261 | -0.166 | 1.06 | 0.577 | 0.17 | 1.39 | 0.567 | 1.71
3 | AGAATGAGGTTATTAAGATCAGAGAATTGCGGTC | 1.56 | 1.62 | 0.0516 | 1.19 | 0.109 | 2.71 | 1.59 | 1.75 | 0.553 | 1.22 | 3.17 | 2.63 | 0.323 | 0.23 | 0.951 | 1 | 0.488 | 1.2 | 0.79 | 1.16
4 | CGAACGAGGGCATGAGTTGATAGTAAATGCCGAT | 0.719 | 0.489 | -0.433 | 0.273 | -0.709 | 1.27 | 1.45 | 1.26 | 0.122 | 0.578 | 3.01 | 1.98 | -0.123 | 0.201 | -0.00807 | 0.636 | 0.316 | 0.644 | -0.245 | 1.94
5 | ACTAGCAGGCCAAGGGGCACTCAAGATTAGTCCG | -0.336 | -0.192 | -0.413 | 0.0457 | -0.63 | 1.63 | 4.11 | 4.46 | 2.5 | 4.64 | 0.959 | 1.41 | 0.105 | -0.646 | -0.02 | -0.175 | -0.332 | -0.0268 | -0.844 | 1.09
6 | TCTTGTAGATCAACAGGAGGTTAAGAAGGATCGA | 0.614 | 0.955 | 0.0858 | 0.854 | -0.55 | 1.34 | 0.000249 | 1.23 | 2.58 | 1.73 | 1.57 | 0.719 | 0.516 | 0.84 | -0.0308 | 0.778 | -0.0185 | 0.915 | -0.325 | 0.474
7 | TCTAGTTGGTCAAGGGTCACACACTCGAAATGCG | 4.17 | 3.76 | 1.25 | 4.01 | 0.821 | 5.27 | 9.83 | 8.51 | 9.9 | 9.97 | 2.52 | 5.1 | 1.64 | 0.978 | 4.73 | 4.32 | 0.895 | 5.98 | 2.83 | 3.94
8 | GCAGATAGGTAATACAAGGTGAAAGTCCGATTGT | 1.42 | 2.24 | 0.134 | 0.475 | -0.791 | 1.04 | 0.544 | 0.592 | 0.199 | 0.421 | 0.315 | 0.869 | 0.607 | 0.154 | 0.298 | 0.645 | 0.172 | 0.91 | 0.423 | 0.412
9 | GATACAGGGTAAAGGCCAGAGTACGCGTATTGAT | 0.103 | -0.0959 | -0.132 | 0.0218 | -0.658 | 2.46 | 4.52 | 5.45 | 3.7 | 5.48 | 1.02 | 2.64 | 0.254 | -0.000144 | 0.5 | 0.017 | -0.0145 | 0.137 | -0.111 | 1.18
10 | CATACAGGGCCAGCTAGGCCAGAGTAGGGACGGC | -0.56 | -0.822 | -0.918 | -1.15 | -0.413 | -0.817 | 0.311 | -0.829 | -0.392 | -1 | -0.75 | -0.0426 | -0.139 | -0.903 | -0.651 | -0.993 | -0.765 | -0.772 | -0.751 | 0.645
11 | ATCCCTAGGTAAAAGTTCAGTGAATCCCGAGGAT | 0.811 | 1.11 | 0.954 | 0.838 | 0.347 | 2.71 | 3.92 | 4.85 | 3.04 | 4.55 | -0.636 | 1.17 | -0.0921 | 0.662 | 0.927 | 1.97 | 1.19 | 1.18 | 0.513 | 2.16
12 | ATCGAAAGGACGTGAGGTGAGTATACAGAAAGGC | -0.29 | -0.461 | -0.29 | -0.468 | -0.162 | -0.116 | 0.724 | -0.318 | 0.185 | -0.252 | -0.822 | 0.152 | 1.3 | 0.397 | 0.165 | -0.361 | -0.0869 | 0.0924 | 0.0832 | 1.09
13 | TTACCAAGGTGAGGGTCGTTGATCCCTCTGTAGA | 1.32 | 0.898 | -0.621 | 0.915 | -0.774 | 1.88 | 0.82 | 2.03 | 0.53 | 1.46 | 1.3 | 2.21 | -0.596 | -0.428 | 0.109 | 0.865 | -0.63 | 1.36 | -0.812 | 1.45
14 | CCTTACGAGTCACGAGGTTATAGCACGACGAGCG | 0.991 | 1.29 | 0.451 | 1.22 | 0.355 | 1.84 | 1.22 | 0.515 | -0.27 | 0.183 | 0.274 | 0.318 | 0.557 | 0.13 | 1.26 | 1.25 | 0.811 | 1.79 | 1.56 | 0.971
